From PubChem BioAssay (NCI)
Where “and” joins values, the source holds several entries; their conditions need not be identical. Equal entries are not always repeated. The panel holds about 79,000 compounds, 15% with a hit somewhere; the sample as a whole holds those more often. Calls of active or inactive are those of the source. No stated cut-off is given here; in the data, active means growth inhibition above about 70%; inactive means the rest.

Assays:
[1] = NCI Yeast Anticancer Drug Screen. Data for the rad50 strain (AID 155);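 further: 0% = growth of vehicle-only cultures of the same strain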; details: S. cerevisiae rad50 strain growth inhibition, active compounds read high; at 50.0 µM unless noted
Outline: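 Inhibition values express reduced yeast growth in compound-treated cultures relative to vehicle-treated controls.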

[2] = NCI Yeast Anticancer Drug Screen. Data for the mec2-1 strain (AID 157); details: S. cerevisiae mec2-1 strain, active compounds read high; at 50.0 µM unless noted
Outline: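 Yeast mec2-1 mutant treated with compound. Readout: growth inhibition vs vehicle controls.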

[3] = NCI Yeast Anticancer Drug Screen. Data for the sgs1 mgt1 strain (AID 161);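 further: 0% = growth of cultures given vehicle only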; details: S. cerevisiae sgs1 mgt1 strain, active compounds read high; at 50.0 µM unless noted
Outline: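 Mutant yeast exposed to compound; growth scored against vehicle-only wells.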

[4] = NCI Yeast Anticancer Drug Screen. Data for the cln2 rad14 strain (AID 165);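 further: 0% = growth equal to vehicle treated cultures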; details: S. cerevisiae cln2 rad14 strain, active compounds read high; at 50.0 µM unless noted
Outline: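 cln2 rad14 yeast strain; compound exposure; growth inhibition read vs vehicle controls.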

[5] = NCI Yeast Anticancer Drug Screen. Data for the bub3 strain (AID 167); details: S. cerevisiae bub3 mutant strain, active compounds read high; at 50.0 µM unless noted
Outline: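 Steps: expose the mutant yeast strain to compound; grow alongside vehicle-treated cultures; measure growth; express inhibition against the vehicle cultures.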

[6] = NCI Yeast Anticancer Drug Screen. Data for the mlh1 rad18 strain (AID 175); details: S. cerevisiae mlh1 rad18 strain growth inhibition, active compounds read high; at 50.0 µM unless noted
Outline: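 Yeast w/ defined DNA-repair lesions; compound exposure; growth vs vehicle controls → % inhibition.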

Measured: growth inhibition

CN(C)/C=N/n1c2ccccc2c2ccccc21
inactive: [1] -1.7% | [2] -6.8% | [3] 0% | [4] -7.55% | [5] 23.6% | [6] 14.8%

CCCCOC(=O)NC(Nc1ccc(S(N)(=O)=O)cc1)(C(F)(F)F)C(F)(F)F
inactive: [1] 5.95% | [2] 7.9% | [3] 2.95% | [4] -1.4% | [5] 12.1% | [6] 18.3%

CCOC(=O)/C(F)=C/c1ccc(C#N)cc1
inactive: [1] 29.3% | [2] -19.9% | [3] -4.25% | [4] 3.7% | [5] 8.35% | [6] 15.8%

CN(C)c1ccc(N)c(N)c1
inactive: [1] -13.5% | [2] -34.8% | [3] -4.45% | [4] 12.1% | [5] 5.95% | [6] -12.9%

COc1cc(C2c3cc4c(c(OC5OC(CO)C(O)C5O)c3CC3COC(=O)C32)OCO4)cc(OC)c1OC (stereo not drawn)
inactive: [1] 34.4% | [2] 6.65% | [3] 17.9% | [4] 19.9% | [5] -0.95% | [6] 5.7%

C=CCSc1cccc(C)c1
inactive: [1] -19.4% | [2] 14.9% | [3] -12.6% | [4] -25.6% | [5] -14.1% | [6] -16.1%

CCOC(=O)C(=CNC(=S)Nc1c(CC)cccc1CC)C(=O)OCC
inactive: [1] -26.2% | [2] -38.4% | [3] -2.9% | [4] 4.65% | [5] -5.15% | [6] -59.9%

CC(C)CNC(=O)c1ccccc1Cl
inactive: [1] -22.9% | [2] 20.1% | [3] -5.4% | [4] -32.4% | [5] 2.55% | [6] -11.1%

O=C(c1ccccc1)N1CCC(Nc2nccs2)O1 (stereo not drawn)
inactive: [1] -37.4% | [2] -26.1% | [3] -11.4% | [4] -9.75% | [5] -8.15% | [6] -2.35%

CCCCCN1C(=O)c2ccccc2C1=O
inactive: [1] 23.1% | [2] 10.5% | [3] 6.4% | [4] 5.15% | [5] 6.3% | [6] -0.55%

COc1cc(C)c(C)c(OC(=O)c2c(C)c(C)c(OC)c(C)c2OC)c1C
inactive: [1] 10.3% | [2] -17.1% | [3] 11.3% | [4] 8.9% | [5] 23.6% | [6] 16.1%

c1cncc(C2N3CCCCC3[C@@H]3c4[nH]c5ccccc5c4CCN23)c1 (stereo partly drawn)
inactive: [1] -26.6% | [2] -40.5% | [3] -22.8% | [4] -8.25% | [5] -15.1% | [6] -26.9%

CCCCCCCCCCCCCCCCCCNC(=S)N/N=C/c1ccccc1[N+](=O)[O-]
inactive: [1] -17.1% | [2] 2.75% | [3] -20.1% | [4] 4.95% | [5] -13.1% | [6] -7.65%

CCN(CC)CCC(=O)c1ccccc1
inactive: [1] -7.5% | [2] -4.25% | [3] -8.45% | [4] -7.25% | [5] -20.1% | [6] -7.85%

COc1cccc(C)c1NC(=O)NCCCl
inactive: [1] 17.6% | [2] 1.05% | [3] 13.2% | [4] -25.2% | [5] 12.1% | [6] 5.05%

CC(CN(CP(=O)([O-])[O-])CP(=O)([O-])[O-])N(CP(=O)([O-])[O-])CP(=O)([O-])[O-].N.N.[Pt+2] (stereo not drawn)
inactive: [1] -18.6% | [2] -20.5% | [3] -18.9% | [4] 23.6% | [5] 9.9% | [6] -10.8%

OCCN1CCN=C1Cc1ccccc1
inactive: [1] 4.75% | [2] 11.9% | [3] 8.05% | [4] 14.2% | [5] -2.1% | [6] 29.4%

CC(=O)OC1=C2OC(=O)C3(C2C=CC=C1)C1C=CC=CC13 (stereo not drawn)
inactive: [1] -17.9% | [2] 1.3% | [3] 2.8% | [4] -2.45% | [5] -13.8% | [6] -1.95%

CCn1nc(C)c2c1C(=O)NC(C)C(=O)N2 (stereo not drawn)
inactive: [1] -22.6% | [2] -33% | [3] -13.5% | [4] 16.4% | [5] -22.9% | [6] -22.4%

OCC1OCOC(CO)(CO)C1O (stereo not drawn)
inactive: [1] 1.15% | [2] 0.05% | [3] 8.1% | [4] -44.3% | [5] 21.7% | [6] 3.75%

CCCCCOC(=O)c1ccc(C(C)C)cc1
inactive: [1] 10.2% | [2] -6.2% | [3] 5.15% | [4] 8.5% | [5] 0.6% | [6] 5.1%

CCCCCCCC/C=C\CCCCCCCC(=O)NC(C)(C)C(=O)O
inactive: [1] -16.2% | [2] -15.7% | [3] -9.5% | [4] 62.6% | [5] 32.2% | [6] -36.4%

O=S1(=O)CS/C(=N\C(=S)N(c2ccccc2)c2ccccc2)N1c1ccccc1
inactive: [1] 32.5% | [2] -11.3% | [3] -3.4% | [4] 18.2% | [5] 4.75% | [6] 2.2%

Cc1nc2cccc3ccc4c5ccccc5cc1c4c32
inactive: [2] 15.2% | [3] -25% | [4] 0.9% | [5] 21.6% | [6] 49.3%
active: [1] 70%

Clc1ccc(-c2c(C3=NCCCN3)nnn2-c2ccc(Cl)cc2)cc1
inactive: [1] -16.6% | [2] -17.9% | [3] -10.9% | [4] 11.7% | [5] -3.6% | [6] -25.7%

N#C/C(=C1/c2cc([N+](=O)[O-])ccc2-c2c1cc([N+](=O)[O-])cc2[N+](=O)[O-])N1CCCCC1
inactive: [1] -25.4% | [2] -5.3% | [3] 2.5% | [4] -17.8% | [5] -22.8% | [6] -13.7%

Nc1ccc2c(C(F)(F)F)cc(=O)oc2c1
inactive: [1] 14.2% | [2] -2.2% | [3] 8.2% | [4] -29.6% | [5] 8.55% | [6] 8.8%

CC(=O)OC1OC(COC(c2ccccc2)(c2ccccc2)c2ccccc2)C(OC(C)=O)C(OC(C)=O)C1OC(C)=O (stereo not drawn)
inactive: [1] 12.8% | [2] -8.6% | [3] -6.15% | [4] 6.4% | [5] 1.7% | [6] 24.6%

CC(=O)CSc1c(-c2ccccc2)c(=O)n(-c2ccccc2)c(=S)n1-c1ccccc1
inactive: [1] -3.8% | [2] -10.1% | [3] -13.2% | [4] -2.3% | [5] -8.5% | [6] 3.85%

NCC(=O)NC(Cc1c[nH]c2ccccc12)C(=O)O (stereo not drawn)
inactive: [1] 7.85% and -4.8% | [2] -4.65% and 1.4% | [3] 7.45% and -7.4% | [4] -0.8% and 13.8% | [5] 26.8% and -10% | [6] -0.75% and -5.4%

c1cc2c(cc1CSCc1c(CSCc3ccc4c(c3)OCO4)c(CSCc3ccc4c(c3)OCO4)c(CSCc3ccc4c(c3)OCO4)c(CSCc3ccc4c(c3)OCO4)c1CSCc1ccc3c(c1)OCO3)OCO2
inactive: [1] -0.95% | [2] -8.65% | [3] -1.4% | [4] -39% | [5] 2.55% | [6] 9.3%

Nc1ncnc(N)c1NC(=O)c1ccc2ccccc2c1
inactive: [1] 8.95% | [2] 35.1% | [3] -1.55% | [4] -1.85% | [5] -20.4% | [6] -21.4%

CCSC1C(O)C(CO)OC1n1cnc2c(=S)nc[nH]c21 (stereo not drawn)
inactive: [1] -3.65% | [2] -28.7% | [3] -2% | [4] 2.6% | [5] 5% | [6] 0.2%

CCOC(=O)C1=CC(C(=O)OCC)=C2C=CC=C3C=CC=C1N32
inactive: [1] 7.75% | [2] 8.7% | [3] 25.9% | [4] -1.65% | [5] -18% | [6] -2.95%

CCNc1ncnc2ncn(C)c12
inactive: [1] 18.9% | [2] -6.9% | [3] 15.1% | [4] 12.6% | [5] 15.1% | [6] -0.5%

COCCN=Cc1ccc(N(C)C)cc1
inactive: [1] 4.35% | [2] -4.8% | [3] -3.05% | [4] -26.4% | [5] 7.45% | [6] 3.7%

CNc1cc(C(C)C)ccc1C
inactive: [1] 4.1% | [2] 8.75% | [3] 10.7% | [4] 0.85% | [5] 17.1% | [6] 3.25%

NC1CC(=O)c2ccccc21 (stereo not drawn)
inactive: [1] 15.2% | [2] 4.8% | [3] -5% | [4] 8.95% | [5] 2.75% | [6] -37.6%

O=C(CCCN1CCC2(CC1)C(=NC1CCCCC1)NC(=O)N2c1ccccc1)c1ccc(F)cc1
inactive: [1] -10.8% | [2] -3.6% | [3] -3% | [4] 3.45% | [5] 13.7% | [6] -6.85%

CC1(C)CSCC(C)(C)C(=N/N)/C1=N\N
inactive: [1] 6.95% | [2] 22.7% | [3] -8.35% | [4] 4.35% | [5] -33% | [6] -41.3%

CCc1cccc(C(C)C)c1NC(=O)C(=O)Nn1c(=S)[nH]c2ccccc2c1=O
inactive: [1] -7.15% | [2] -23.1% | [3] -10.2% | [4] 2.75% | [5] -17.2% | [6] -12.6%

COc1cc(/C=C/C(=O)c2c(=O)o[nH][n+]2-c2ccccc2)ccc1[O-]
inactive: [1] -3.75% | [2] -7.1% | [3] 16.1% | [4] 20.9% | [5] -1.85% | [6] -18.1%

O=c1cc2ccc(Cl)cc2n[nH]1
inactive: [1] 8.1% | [2] 2.7% | [3] 2.05% | [4] -33.4% | [5] -14.3% | [6] 4.5%
